Compound activity as filed in PubChem.
A selection: hits, their analogues and other compounds. The true share with any hit is near 12%.
HP1b binding inh – HTS for Inhibitors of HP1-beta Chromodomain Interactions with Methylated Histone Tails; AID 540317, 2011; Potency, µM (highest dose often 114 µM), for the others: at the top dose activity change, negative = inhibition, hits mostly inhibitors; 390,000 tested, 0.56% active; AlphaScreen HP1-beta / biotin-H3K9me3 peptide binding; Chromobox protein homolog 1 (Homo sapiens), P83916; also: nearly all actives have a fitted effect of over 70% in size
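HP1-beta protein (50 nM final) preincubated 30 min at room temperature with biotinylated H3(1-18)K9me3 peptide (50 nM) in PBS pH 7.4, 0.01% Tween-20, then compound added for 30 min. AlphaScreen streptavidin donor/nickel chelate acceptor beads (10 ug/mL final), 30 min dark, luminescence read.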
L3MBTL1 block – qHTS Assay for the Inhibitors of L3MBTL1 | Lethal(3)malignant brain tumor-like protein 1 (Homo sapiens), Q9Y468 | AlphaScreen L3MBTL1–H3K9me1 peptide binding | Potency, µM (series often up to 57.1 µM), for inactives: at the highest dose activity, negative = inhibition, actives largely listed as inhibitors | 230,000 tested, 0.66% active | AID 485360, 2010; also: % is scaled to controls: 0 for no effect and ±100 for the full control effect; nearly all actives have a fitted effect of over 60% in size
Target sequence (Q9Y468 whole entry, looked up): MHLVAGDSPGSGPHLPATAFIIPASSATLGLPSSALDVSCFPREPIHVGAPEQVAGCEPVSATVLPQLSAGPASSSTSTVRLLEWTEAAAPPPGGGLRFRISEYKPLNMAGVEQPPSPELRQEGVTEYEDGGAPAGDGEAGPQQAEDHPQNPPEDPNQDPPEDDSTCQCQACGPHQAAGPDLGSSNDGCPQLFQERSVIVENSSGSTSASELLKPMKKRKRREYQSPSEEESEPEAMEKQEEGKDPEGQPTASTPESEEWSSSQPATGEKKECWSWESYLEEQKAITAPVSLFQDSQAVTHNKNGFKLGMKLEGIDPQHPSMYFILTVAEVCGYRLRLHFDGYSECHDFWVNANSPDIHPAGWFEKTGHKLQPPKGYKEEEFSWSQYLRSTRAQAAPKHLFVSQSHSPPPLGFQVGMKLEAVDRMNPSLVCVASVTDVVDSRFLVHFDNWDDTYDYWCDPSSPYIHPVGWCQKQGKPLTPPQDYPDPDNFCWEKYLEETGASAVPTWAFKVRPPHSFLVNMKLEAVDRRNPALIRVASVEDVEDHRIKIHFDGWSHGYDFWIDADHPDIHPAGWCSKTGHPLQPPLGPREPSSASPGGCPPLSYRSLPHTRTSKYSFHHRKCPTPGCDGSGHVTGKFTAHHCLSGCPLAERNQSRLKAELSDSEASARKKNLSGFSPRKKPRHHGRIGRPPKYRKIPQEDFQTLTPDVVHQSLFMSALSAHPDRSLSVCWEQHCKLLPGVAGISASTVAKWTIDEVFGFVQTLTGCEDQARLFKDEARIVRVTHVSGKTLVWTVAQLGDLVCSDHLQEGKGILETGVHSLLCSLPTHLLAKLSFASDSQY
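L3MBTL1 (50 nM) pre-complexed 30 min with biotinylated H3(1-15)K9me1 peptide (75 nM), then compounds added for 30 min at room temperature; AlphaScreen streptavidin donor/nickel chelate acceptor beads (10 ug/mL final) read after 30 min dark incubation.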
JMJD2A Tudor inh – qHTS Assay for Inhibitors of JMJD2A-Tudor Domain | Potency, µM (top dose mostly 114 µM), for inactives: at the top dose activity change, negative = inhibition, hits mostly inhibitors | 390,000 tested, 4.4% active | AlphaScreen JMJD2A-Tudor / H3K4me3 peptide binding; also: % is scaled to controls: 0 for no effect and ±100 for the full control effect; nearly all actives have a fitted effect of over 50% in size
Sfp inh – qHTS Assay for Inhibitors of Bacillus subtilis Sfp phosphopantetheinyl transferase (PPTase); Potency, µM, for the others: largest response in the series, negative = inhibition, most hits filed as inhibitors; AID 1490, 2009; Biochemical Sfp PPTase activity, qHTS; 310,000 tested, 3.5% active; 4'-phosphopantetheinyl transferase ffp (Bacillus subtilis), Q9F4F7;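 also: the enzyme is Sfp with the accession as filed and its product quenches rhodamine fluorescence; 0% = enzyme reaction without inhibitor and -100% = no enzyme wells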
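Reaction rates are the 30-min fluorescence difference (ex 525, em 598 nm) in wells containing 15 nM Sfp, 5 uM rhodamine-CoA and 12.5 uM BHQ-2-YbbR at pH 7.6 with 10 mM MgCl2.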
BAZ2B inh – qHTS Assay for Inhibitors of BAZ2B; Bromodomain adjacent to zinc finger domain protein 2B (Homo sapiens), Q9UIF8; AlphaScreen BAZ2B-H3K14Ac peptide displacement; Potency, µM (highest dose often 114 µM), inactives show at the top dose activity change, negative = inhibition, hits mostly inhibitors; 360,000 tested, 4.4% active; AID 504333, 2011; also: % is scaled to controls: 0 for no effect and ±100 for the full control effect; nearly all actives have a fitted effect of over 60% in size
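Complex of BAZ2B and biotin-H3K14Ac (50 nM apiece) forms over 30 min at RT, then faces library compounds up to 110 uM for another 30 min; AlphaScreen beads added, 20 min dark incubation, luminescence read.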
G9a block – qHTS Assay for Inhibitors of Histone Lysine Methyltransferase G9a | Histone-lysine N-methyltransferase EHMT2 (Homo sapiens), Q96KQ7 | G9a H3K9 monomethylation, AlphaScreen, 2 h | Potency, µM (top dose mostly 102 µM), for inactives: top-dose activity, negative = inhibition, hits mostly inhibitors | 350,000 tested, 8.8% active | AID 504332, 2011; also: % is scaled to controls: 0 for no effect and ±100 for the full control effect; nearly all actives have a fitted effect of over 75% in size
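Compounds were preincubated with 20 nM G9a for 15 min, after which biotinylated H3K9 peptide (500 nM) and SAM (20 uM) started a 2 h room-temperature reaction. Monomethylated product was quantified by antibody-based AlphaScreen chemiluminescence.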
* marks the source's active call; other numbers are inactive results; u = inconclusive; x = not tested or not shown; [ ] = dose if it differs, or a comment. Calls follow the shape of the dose curve; as a rule, active = well fitted curve in the direction sought with a large enough effect; inconclusive = small, poorly fitted or top-dose-only effect, or another doubt; inactive = no such curve, though single readings can be large; an effect the other way counts as inactive or inconclusive. Potency is read from the fitted curve at half-maximal effect.

SMILES	HP1b binding inh	L3MBTL1 block	JMJD2A Tudor inh	Sfp inh	BAZ2B inh	G9a block
COc1ccc([C@@H]2C(C#N)=C(N)S[C@@H](c3ccccc3)[C@@H]2[N+](=O)[O-])cc1	-17%	-1%	-9%[57.1 µM]	17%	-36%	0%[59 µM]
CNC(=O)CSc1nnc(-c2ccco2)n1-c1cccc(OC)c1	20%	-2%	-5%	2%	-9%	x
CCCCNC(=S)Nc1ccc([N+](=O)[O-])cc1	6%	-9%	-25%	9%	-32%	-16%
CC(=O)c1ccc(NC(=O)CNc2cc(S(=O)(=O)N3CCOCC3)ccc2N2CCCC2)cc1	-16%	-3%	u	x	-33%	35µM*
C=CCSc1nnc(-c2cc3c(C(F)(F)F)nn(C)c3s2)n1C	46%	1%	10%	12%	1%	71µM*
CN(C)c1ccc(C(c2nnnn2C(C)(C)C)N2CCc3ccccc3C2)cc1 (stereo not given)	x	-6%	x	-12%	u	40µM*
C#CCOCCOCCOCCNc1nc(N2CCN(C(=O)C([C@@H](C)CC)n3cc(C(N)COC(=O)C(F)(F)F)nn3)CC2)nc(N2CCN(C(=O)[C@H](Cc3cc4ccccc4[nH]3)n3cc(C(N)CO)nn3)CC2)n1 (stereo not given in full)	29%	x	50µM*	x	x	x
Cc1cc(C)nc(SCC(=O)N/N=C\c2sccc2C)n1	25%	u	-9%	-20%	0%	10%
CCOC(=O)c1sc(NC(=O)CCN2CC(C)OC(C)C2)c(C(=O)OCC)c1C (stereo not given)	x	x	x	18%	-9%	45µM*
CCCCC(CC)COS(=O)(=O)O (stereo not given)	x	x	x	-3%	x	-3%[12.7 µM]
c1ccc(CN2CCN(c3nc(NCc4ccco4)c4ccccc4n3)CC2)cc1	-16%	x	u	45µM*	50µM*	u
O=C(O)Cn1c(-c2ccccc2)nc2ccccc21	-1%	5%	21%[11.4 µM]	22%	-32%	40µM*
O=Nc1c(O)n(Cc2ccc(Cl)cc2Cl)c2ccccc12	-3%	-13%	u	-22%	45µM*	u
Brc1ccc(CSc2nnc(-c3ccco3)o2)cc1	140%	10%	76%	56µM*	68%	83%
CCN1CCCC1CN(Cc1cc2cc(C)cc(C)c2[nH]c1=O)C(=O)Nc1ccccc1OC (stereo not given)	13%	-1%	-13%	-18%	-11%	50µM*
CCCn1c(SCC(=O)NCc2ccc3c(c2)OCO3)n[nH]c1=O	19%	29%	-9%	x	34%	22%[12.7 µM]
Cc1ccc(C)c(Nc2nc(-c3cccnc3)cs2)c1	31%	x	u	-15%	-32%	20%[2.33 µM]
COC(=O)[C@@]1(Cc2ccc(F)cc2)[C@H]2c3cc(C(=O)N(C)C)n(Cc4ccc(C(F)(F)F)nc4)c3C[C@H]2CN1C(=O)c1ccccc1	x	x	x	12%	x	x
CSc1ncccc1C(=O)NCc1nnc2ccccn12	10%[57 µM]	5%	-5%	x	x	x
CSc1ccc(/C=C/C(=O)N2CCCN(C)CC2)cc1	-11%	x	-36%	7%	-31%	22µM*
O=C(COC(=O)/C=C/c1ccccc1)NC1CCCCCC1	12%	-1%	-9%	x	1%	2%[0.501 µM]
COC(=O)[C@@]1(Cc2ccc(OC)cc2)[C@H]2c3cc(C(=O)N(C)C)n(CCO)c3C[C@H]2CN1C(=O)c1ccccc1	x	x	x	22%	x	x
Cc1ccc(C)c(NC(=S)Nc2cccnc2)c1	16%	x	-9%	-12%	-17%	30%[59 µM]
CN(C)S(=O)(=O)c1cccc(NC(=S)NC(=O)C2CCCCC2)c1	20%	5%	-31%	-13%	-3%	u
CCc1ccc(C(=O)c2cn(CC(=O)Nc3ccc4c(c3)OCO4)c3cc(OC)c(OC)cc3c2=O)cc1	26%	x	-35%	x	79µM*	-28%[59 µM]
SMILES	HP1b binding inh	L3MBTL1 block	JMJD2A Tudor inh	Sfp inh	BAZ2B inh	G9a block
c1ccc(-c2nnc3sc(-c4csc5c4CCCC5)nn23)cc1	u	-4%	u	6.3µM*	14%	5µM*
CN(C1CCCCC1)S(=O)(=O)c1ccc2c(c1)c(=O)c(C(=O)N1CCN(c3ccc(F)cc3)CC1)cn2C	18%	x	-16%	x	x	-30%[59 µM]
CCOCCN1CCN(C2c3ccccc3CSc3ccccc32)CC1 (stereo not given)	u	x	13µM*	x	x	x
COc1ccc(CCNC(=O)CSCc2nc(-c3ccc(OC)c(OC)c3)oc2C)cc1OC	21%	x	-20%	x	u	-4%[59 µM]
COc1ccccc1C(=O)Nc1cc(C)ccc1NC(=O)c1ccco1	38%	x	-12%	-9%	-5%	x
Cc1cc(/C=N/NC(=O)COc2cccc3cccnc23)c(C)n1-c1ccc(O)cc1	30%	-3%	-8%	-3%	-9%	8%[59 µM]
CCCCCCCCCCCCC/C=C/C(O)C(COP(=O)(O)OCCN)NC(=O)CCCCCCCCCCCCCCCCC (stereo not given)	x	x	x	-1%	x	x
COc1ccc(-n2c(Cc3cccn3C)nnc2SCC(=O)Nc2cccc(C)c2C)cc1	15%	-3%	u	-10%	u	45µM*
O=C(c1ccc(Cl)c(Cl)c1)N1CCC(=O)N(C(CO)Cc2ccccc2)CC1 (stereo not given)	-22%	x	35µM*	x	x	x
COc1ccc(Br)cc1C1NC(=O)c2c(sc3c2CCN(C)C3)N1 (stereo not given)	29%	-2%	-19%	8%	4%	12%[59 µM]
CC(C)n1ncc2c(C(=O)N3CCN(c4ccccc4)CC3)cc(-c3ccccc3)nc21	1%	1%	-26%	x	-33%	28%[2.33 µM]
COc1c(C)cc(S(=O)(=O)NCCc2c(C)[nH]c3ccccc23)c(C)c1C	-19%	x	u	x	40µM*	u
COc1ccc(/C=N/N=C2/NC(=O)C(CC(=O)O)S2)cc1OS(=O)(=O)c1ccccc1 (stereo not given)	34%	-5%	-5%	5%	-29%	u
CC1(C)CC(=O)C(C(c2ccccc2F)C2C(=O)CC(C)(C)CC2=O)C(=O)C1	60%	3%	-11%	-26%	-1%	x
CCN1CCN(C(=S)Nc2ccc(C(C)=O)cc2)CC1	36%	0%[11.4 µM]	-3%	1%	-18%	u
Cc1ccccc1NNC(N)=S	10%	24%	-15%	50µM*	-17%	11µM*
COc1cc(C(=O)OCC(=O)NCC2CCCCC2)ccc1OCC(C)C	54%	-1%	1%	x	1%	-26%
